According to PMC7862700, “An all-to-all approach to the identification of sequence-specific readers for epigenetic DNA modifications on cytosine”:

Columns and labels:
Assay in all cases: DAPPL (digital affinity profiling via proximity ligation, sequencing); 10 mM Tris-HCl pH 7.5, 50 mM NaCl, 1 mM DTT, 4% glycerol, room temperature, 30 min; GST-TFs on glutathione beads, 16-mer random dsDNA library, 0.1% formaldehyde crosslink after washing; high values mean tight binding
Details in all cases: protein: recombinant; tags: N-terminal GST; dsDNA, one strand shown
[1] = biological target: T1, ELK1 (Homo sapiens, UniProt P19419 1-428)
T1 sequence: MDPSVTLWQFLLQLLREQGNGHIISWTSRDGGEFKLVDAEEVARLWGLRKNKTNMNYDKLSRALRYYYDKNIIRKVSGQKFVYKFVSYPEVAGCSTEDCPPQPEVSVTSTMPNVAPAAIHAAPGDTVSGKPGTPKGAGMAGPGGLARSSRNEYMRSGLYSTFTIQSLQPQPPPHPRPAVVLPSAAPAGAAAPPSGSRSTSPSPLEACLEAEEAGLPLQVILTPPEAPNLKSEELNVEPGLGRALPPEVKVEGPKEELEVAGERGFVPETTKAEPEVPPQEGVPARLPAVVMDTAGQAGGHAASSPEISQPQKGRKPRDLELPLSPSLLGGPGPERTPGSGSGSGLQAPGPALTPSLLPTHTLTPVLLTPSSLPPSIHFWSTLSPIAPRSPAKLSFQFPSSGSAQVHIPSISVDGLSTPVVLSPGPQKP
Summary of the method: (§1)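 Human transcription factors fused to GST were expressed in yeast, captured on glutathione beads, given DNA barcodes and pooled with a GST-only negative control. Pools were incubated with 200 nmole of a 16-mer random double-stranded DNA library in Tris/NaCl/DTT/glycerol buffer at room temperature for 30 min. They were then washed, crosslinked with 0.1% formaldehyde, proximity-ligated (BsaI/T4 ligase, 1 h, 37 °C), PCR-amplified and sequenced on an Illumina NextSeq500. Binding signal is each 6-mer's read frequency for a factor divided by its frequency for the GST control.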

[2] = biological target: T2, GABPA (Homo sapiens, UniProt Q06546 1-454)
T2 sequence: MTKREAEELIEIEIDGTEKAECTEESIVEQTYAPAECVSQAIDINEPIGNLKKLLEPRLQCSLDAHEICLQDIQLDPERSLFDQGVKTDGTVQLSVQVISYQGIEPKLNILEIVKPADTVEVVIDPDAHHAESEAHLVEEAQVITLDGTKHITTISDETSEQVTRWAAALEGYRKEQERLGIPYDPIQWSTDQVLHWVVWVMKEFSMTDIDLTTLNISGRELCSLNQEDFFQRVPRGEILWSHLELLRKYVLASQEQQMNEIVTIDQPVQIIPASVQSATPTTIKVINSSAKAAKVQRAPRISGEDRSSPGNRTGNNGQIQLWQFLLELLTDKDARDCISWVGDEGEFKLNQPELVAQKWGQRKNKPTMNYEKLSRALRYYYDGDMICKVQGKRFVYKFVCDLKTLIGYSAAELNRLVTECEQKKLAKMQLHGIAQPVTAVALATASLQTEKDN
Summary of the method: as §1

[3] = biological target: T3, ERG (Homo sapiens, UniProt P11308 1-479)
T3 sequence: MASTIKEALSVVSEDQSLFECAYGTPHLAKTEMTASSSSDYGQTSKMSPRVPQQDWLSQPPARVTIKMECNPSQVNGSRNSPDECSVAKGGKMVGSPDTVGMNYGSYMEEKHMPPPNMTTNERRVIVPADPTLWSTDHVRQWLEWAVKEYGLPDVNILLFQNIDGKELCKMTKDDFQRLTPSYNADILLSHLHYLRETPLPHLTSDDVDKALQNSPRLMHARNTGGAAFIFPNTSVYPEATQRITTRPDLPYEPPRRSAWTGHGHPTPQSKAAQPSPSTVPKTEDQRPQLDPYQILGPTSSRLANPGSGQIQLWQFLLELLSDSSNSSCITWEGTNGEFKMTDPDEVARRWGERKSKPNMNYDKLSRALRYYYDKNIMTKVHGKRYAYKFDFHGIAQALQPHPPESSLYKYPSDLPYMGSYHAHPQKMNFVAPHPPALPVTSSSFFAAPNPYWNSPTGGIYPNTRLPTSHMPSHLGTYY
Summary of the method: as §1

[4] = biological target: SPIB (Homo sapiens, UniProt Q01892 1-262)
Chain of SPIB (Q01892 whole entry): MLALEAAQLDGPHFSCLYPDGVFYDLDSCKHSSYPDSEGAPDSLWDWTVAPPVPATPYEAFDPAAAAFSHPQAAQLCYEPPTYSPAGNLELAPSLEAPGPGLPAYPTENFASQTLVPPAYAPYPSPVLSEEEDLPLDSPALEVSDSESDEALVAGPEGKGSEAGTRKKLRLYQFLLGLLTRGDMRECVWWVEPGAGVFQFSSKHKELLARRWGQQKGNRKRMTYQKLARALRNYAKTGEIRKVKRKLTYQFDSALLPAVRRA
Summary of the method: as §1

[5] = biological target: T4, SPIC (Homo sapiens, UniProt Q8N5J4 1-248)
T4 sequence: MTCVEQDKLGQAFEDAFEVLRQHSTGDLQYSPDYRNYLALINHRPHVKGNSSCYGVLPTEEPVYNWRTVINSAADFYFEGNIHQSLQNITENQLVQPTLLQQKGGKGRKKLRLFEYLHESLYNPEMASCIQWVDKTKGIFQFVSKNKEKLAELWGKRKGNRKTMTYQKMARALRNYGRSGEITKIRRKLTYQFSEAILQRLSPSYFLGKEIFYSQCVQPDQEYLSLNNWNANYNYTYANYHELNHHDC
Summary of the method: as §1

[6] = biological target: T5, ELF3 (Homo sapiens, UniProt P78545 1-371)
T5 sequence: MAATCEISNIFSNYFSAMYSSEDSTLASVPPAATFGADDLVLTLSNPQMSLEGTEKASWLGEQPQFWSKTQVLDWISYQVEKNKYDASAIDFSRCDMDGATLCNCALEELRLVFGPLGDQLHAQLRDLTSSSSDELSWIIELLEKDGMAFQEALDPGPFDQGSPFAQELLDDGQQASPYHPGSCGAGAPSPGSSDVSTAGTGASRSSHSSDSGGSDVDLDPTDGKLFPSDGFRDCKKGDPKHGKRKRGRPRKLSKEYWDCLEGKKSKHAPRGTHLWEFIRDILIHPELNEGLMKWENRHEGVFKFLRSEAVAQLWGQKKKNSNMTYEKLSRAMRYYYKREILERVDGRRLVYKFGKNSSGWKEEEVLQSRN
Summary of the method: as §1

[7] = biological target: ETV1 (Homo sapiens, UniProt P50549 1-477)
Chain of ETV1 (P50549 whole entry): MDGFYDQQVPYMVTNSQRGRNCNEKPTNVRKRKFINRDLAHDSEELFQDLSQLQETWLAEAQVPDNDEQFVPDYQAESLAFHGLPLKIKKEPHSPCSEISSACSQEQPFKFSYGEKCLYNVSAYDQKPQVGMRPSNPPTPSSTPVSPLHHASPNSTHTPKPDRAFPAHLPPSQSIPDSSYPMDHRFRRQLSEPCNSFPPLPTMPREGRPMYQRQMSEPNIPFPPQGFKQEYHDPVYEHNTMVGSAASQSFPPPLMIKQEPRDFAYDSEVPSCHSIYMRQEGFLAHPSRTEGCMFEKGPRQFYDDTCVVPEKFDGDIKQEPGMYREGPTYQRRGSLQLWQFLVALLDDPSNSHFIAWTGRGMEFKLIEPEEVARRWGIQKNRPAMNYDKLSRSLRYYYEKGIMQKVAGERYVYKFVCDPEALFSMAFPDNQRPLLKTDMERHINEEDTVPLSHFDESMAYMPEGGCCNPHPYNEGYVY
Summary of the method: as §1

[8] = biological target: T6, ETV3L (Homo sapiens, UniProt Q6ZN32 1-361)
T6 sequence: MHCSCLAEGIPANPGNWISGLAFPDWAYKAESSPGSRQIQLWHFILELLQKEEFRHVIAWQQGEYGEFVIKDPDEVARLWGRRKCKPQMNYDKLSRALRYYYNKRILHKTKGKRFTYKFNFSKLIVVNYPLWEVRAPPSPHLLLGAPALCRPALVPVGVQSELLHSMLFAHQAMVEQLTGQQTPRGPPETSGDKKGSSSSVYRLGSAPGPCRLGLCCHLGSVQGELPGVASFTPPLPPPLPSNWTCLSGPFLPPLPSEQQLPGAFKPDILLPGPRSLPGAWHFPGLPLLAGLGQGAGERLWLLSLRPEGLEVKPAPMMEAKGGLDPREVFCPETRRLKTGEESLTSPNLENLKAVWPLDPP
Summary of the method: as §1

[9] = biological target: ELF1 (Homo sapiens, UniProt P32519 1-619)
Chain of ELF1 (P32519 whole entry): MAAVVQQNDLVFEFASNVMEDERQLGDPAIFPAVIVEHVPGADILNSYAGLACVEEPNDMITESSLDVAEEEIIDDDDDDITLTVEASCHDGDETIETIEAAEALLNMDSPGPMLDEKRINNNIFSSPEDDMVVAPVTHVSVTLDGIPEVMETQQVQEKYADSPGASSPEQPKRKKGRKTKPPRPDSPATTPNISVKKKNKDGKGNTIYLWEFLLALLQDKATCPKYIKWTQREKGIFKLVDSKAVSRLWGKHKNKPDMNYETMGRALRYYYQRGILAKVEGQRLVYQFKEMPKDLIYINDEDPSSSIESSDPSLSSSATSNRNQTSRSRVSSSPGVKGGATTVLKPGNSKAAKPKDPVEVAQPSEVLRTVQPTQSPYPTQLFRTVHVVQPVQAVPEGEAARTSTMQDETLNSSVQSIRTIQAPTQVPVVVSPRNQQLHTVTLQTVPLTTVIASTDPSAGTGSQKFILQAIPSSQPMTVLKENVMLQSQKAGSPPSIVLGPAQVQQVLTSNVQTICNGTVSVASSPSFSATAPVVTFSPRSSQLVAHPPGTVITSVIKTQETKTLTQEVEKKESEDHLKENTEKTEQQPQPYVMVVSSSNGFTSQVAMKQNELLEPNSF
Summary of the method: as §1

[10] = biological target: T7, EHF (Homo sapiens, UniProt Q9NZC4 1-300)
T7 sequence: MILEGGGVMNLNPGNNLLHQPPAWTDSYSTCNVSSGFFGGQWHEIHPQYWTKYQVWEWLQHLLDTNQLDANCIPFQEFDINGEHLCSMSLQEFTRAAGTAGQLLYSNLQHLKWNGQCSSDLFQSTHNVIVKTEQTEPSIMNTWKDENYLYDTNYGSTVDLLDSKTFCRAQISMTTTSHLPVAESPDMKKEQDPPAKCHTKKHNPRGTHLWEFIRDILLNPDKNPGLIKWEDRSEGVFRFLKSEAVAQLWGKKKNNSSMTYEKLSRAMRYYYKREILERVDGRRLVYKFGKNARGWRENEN
Summary of the method: as §1

[11] = biological target: T8, ELK3 (Homo sapiens, UniProt P41970 1-407)
T8 sequence: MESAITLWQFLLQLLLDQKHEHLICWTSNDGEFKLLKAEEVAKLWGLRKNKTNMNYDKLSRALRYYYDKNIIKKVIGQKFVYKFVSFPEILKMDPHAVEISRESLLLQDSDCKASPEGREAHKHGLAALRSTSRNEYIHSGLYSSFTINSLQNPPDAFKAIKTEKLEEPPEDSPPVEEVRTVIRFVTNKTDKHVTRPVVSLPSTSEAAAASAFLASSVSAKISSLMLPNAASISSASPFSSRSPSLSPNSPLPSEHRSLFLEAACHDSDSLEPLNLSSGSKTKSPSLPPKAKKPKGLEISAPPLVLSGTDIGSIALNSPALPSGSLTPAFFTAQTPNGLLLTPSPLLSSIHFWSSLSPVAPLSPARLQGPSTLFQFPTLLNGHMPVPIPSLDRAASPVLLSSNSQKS
Summary of the method: as §1

[12] = biological target: T9, ERF (Homo sapiens, UniProt P50548 1-548)
T9 sequence: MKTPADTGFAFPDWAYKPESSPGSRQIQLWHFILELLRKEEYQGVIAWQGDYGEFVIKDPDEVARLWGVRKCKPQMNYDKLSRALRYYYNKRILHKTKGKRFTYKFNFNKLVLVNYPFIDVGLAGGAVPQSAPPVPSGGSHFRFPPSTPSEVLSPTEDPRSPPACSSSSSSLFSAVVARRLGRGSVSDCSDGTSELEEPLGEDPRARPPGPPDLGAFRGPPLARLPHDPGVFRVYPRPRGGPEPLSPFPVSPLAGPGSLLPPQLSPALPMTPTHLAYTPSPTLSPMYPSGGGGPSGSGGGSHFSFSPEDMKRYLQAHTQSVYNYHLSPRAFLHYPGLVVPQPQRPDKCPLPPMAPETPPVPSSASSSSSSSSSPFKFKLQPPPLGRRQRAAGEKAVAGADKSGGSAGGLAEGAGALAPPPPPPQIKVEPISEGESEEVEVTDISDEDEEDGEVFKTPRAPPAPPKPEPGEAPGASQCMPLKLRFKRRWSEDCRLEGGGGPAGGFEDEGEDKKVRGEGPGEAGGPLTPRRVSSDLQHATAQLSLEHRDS
Summary of the method: as §1

[13] = biological target: T10, ETS2 (Homo sapiens, UniProt P15036 1-469)
T10 sequence: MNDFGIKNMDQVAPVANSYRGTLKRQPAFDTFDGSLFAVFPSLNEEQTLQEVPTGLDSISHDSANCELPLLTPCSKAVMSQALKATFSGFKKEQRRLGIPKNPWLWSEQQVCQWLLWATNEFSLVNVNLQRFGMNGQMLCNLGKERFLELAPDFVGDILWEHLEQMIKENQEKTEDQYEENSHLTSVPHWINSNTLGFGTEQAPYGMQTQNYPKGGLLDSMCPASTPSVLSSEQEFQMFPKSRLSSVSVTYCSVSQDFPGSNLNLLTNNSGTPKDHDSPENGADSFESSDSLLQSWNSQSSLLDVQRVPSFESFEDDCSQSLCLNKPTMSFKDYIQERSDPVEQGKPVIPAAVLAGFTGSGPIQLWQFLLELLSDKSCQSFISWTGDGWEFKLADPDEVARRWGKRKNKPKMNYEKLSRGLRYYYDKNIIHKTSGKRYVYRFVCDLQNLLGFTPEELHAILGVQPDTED
Summary of the method: as §1

[14] = biological target: T11, ETV7 (Homo sapiens, UniProt Q9Y603 1-341)
T11 sequence: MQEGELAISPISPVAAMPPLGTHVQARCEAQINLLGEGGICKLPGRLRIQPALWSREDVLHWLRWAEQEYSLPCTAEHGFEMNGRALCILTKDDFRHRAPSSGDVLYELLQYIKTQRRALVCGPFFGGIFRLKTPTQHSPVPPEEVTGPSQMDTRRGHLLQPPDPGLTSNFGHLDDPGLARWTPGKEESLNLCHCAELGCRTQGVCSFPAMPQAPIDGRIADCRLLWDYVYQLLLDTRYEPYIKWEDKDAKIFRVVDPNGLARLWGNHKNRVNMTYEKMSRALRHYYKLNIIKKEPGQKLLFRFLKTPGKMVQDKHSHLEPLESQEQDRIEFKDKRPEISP
Summary of the method: as §1

[15] = biological target: ETV6 (Homo sapiens, UniProt P41212 1-452)
Chain of ETV6 (P41212 whole entry): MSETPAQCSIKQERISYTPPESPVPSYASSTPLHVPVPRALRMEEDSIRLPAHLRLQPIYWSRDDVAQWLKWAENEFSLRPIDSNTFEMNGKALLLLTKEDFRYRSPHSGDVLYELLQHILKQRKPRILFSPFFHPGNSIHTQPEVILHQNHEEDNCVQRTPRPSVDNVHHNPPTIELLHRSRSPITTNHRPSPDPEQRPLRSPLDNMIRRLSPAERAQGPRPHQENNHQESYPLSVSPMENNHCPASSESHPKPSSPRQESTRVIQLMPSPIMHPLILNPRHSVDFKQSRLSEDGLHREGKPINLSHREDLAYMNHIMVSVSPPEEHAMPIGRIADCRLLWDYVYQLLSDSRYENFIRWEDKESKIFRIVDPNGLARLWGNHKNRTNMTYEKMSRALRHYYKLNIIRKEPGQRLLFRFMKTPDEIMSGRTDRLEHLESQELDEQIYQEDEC
Summary of the method: as §1

Row | Sequence | binding signal [1] | binding signal [2] | binding signal [3] | binding signal [4] | binding signal [5] | binding signal [6] | binding signal [7] | binding signal [8] | binding signal [9] | binding signal [10] | binding signal [11] | binding signal [12] | binding signal [13] | binding signal [14] | binding signal [15]
1 | GCGTAT | 1.04 fold enrichment (6-mer frequency, TF over GST control) | 1 fold enrichment (6-mer frequency, TF over GST control) | 1.03 fold enrichment (6-mer frequency, TF over GST control) | 1.11 fold enrichment (6-mer frequency, TF over GST control) | 1.07 fold enrichment (6-mer frequency, TF over GST control) | 1.03 fold enrichment (6-mer frequency, TF over GST control) | 1.05 fold enrichment (6-mer frequency, TF over GST control) | 1.02 fold enrichment (6-mer frequency, TF over GST control) | – | – | – | – | – | – | –
2 | ATAGGC | – | 1.01 fold enrichment (6-mer frequency, TF over GST control) | 1.01 fold enrichment (6-mer frequency, TF over GST control) | 1.11 fold enrichment (6-mer frequency, TF over GST control) | 1.06 fold enrichment (6-mer frequency, TF over GST control) | 1.07 fold enrichment (6-mer frequency, TF over GST control) | 1.01 fold enrichment (6-mer frequency, TF over GST control) | 1.02 fold enrichment (6-mer frequency, TF over GST control) | 1.03 fold enrichment (6-mer frequency, TF over GST control) | 1.04 fold enrichment (6-mer frequency, TF over GST control) | 1.02 fold enrichment (6-mer frequency, TF over GST control) | 1.04 fold enrichment (6-mer frequency, TF over GST control) | 1.01 fold enrichment (6-mer frequency, TF over GST control) | 1.01 fold enrichment (6-mer frequency, TF over GST control) | 1.04 fold enrichment (6-mer frequency, TF over GST control)
